From PubChem
In the library only some 3.5% were active in any assay of this set; here they are far more common.
FBW7 activator: activators of human E3 ligase FBW7; Q969H0; AlphaScreen FBW7–phospho-cyclin E peptide binding, activator screen; normalized activity (activation), % at 26.1 µM; 0.13% of 650,000 active; AID 1259310; in the data active means normalized activity above about 1.9%;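 further: purified mutant Fbw7 with reduced substrate affinity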
Target sequence (Q969H0 whole entry, looked up): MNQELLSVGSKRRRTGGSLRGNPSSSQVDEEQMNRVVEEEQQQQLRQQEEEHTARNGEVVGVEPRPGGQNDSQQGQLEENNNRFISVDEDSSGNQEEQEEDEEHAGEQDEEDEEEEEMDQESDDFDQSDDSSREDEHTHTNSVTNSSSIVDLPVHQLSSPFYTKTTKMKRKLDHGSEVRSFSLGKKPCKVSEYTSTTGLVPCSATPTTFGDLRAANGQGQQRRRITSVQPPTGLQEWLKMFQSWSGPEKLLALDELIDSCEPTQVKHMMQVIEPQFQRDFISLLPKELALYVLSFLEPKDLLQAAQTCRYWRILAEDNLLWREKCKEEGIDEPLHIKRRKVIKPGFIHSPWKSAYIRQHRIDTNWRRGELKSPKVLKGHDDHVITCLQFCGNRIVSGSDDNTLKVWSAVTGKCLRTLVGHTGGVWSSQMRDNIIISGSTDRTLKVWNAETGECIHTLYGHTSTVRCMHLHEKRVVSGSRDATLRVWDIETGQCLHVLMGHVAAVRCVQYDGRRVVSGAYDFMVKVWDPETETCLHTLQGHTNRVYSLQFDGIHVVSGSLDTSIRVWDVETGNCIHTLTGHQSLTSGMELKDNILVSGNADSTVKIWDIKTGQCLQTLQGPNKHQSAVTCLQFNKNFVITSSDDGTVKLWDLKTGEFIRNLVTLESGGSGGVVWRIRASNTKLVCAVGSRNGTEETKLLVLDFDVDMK
MITF primary: human MITF inhibition, primary screen. AlphaScreen MITF homodimerization, bead proximity signal. O75030. inhibition, % at 2.6 µM. 0.91% of 650,000 active. AID 1259374; in the data active means inhibition above about 50%;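 further: 0% = vehicle wells with protein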
TEAD-YAP inh: TEAD-YAP interaction inhibition; 1.4% of 640,000 active; inhibition, % at 9.12 µM; AID 1259422; HEK-TIYL cells, TEAD-Gal4/YAP UAS-luciferase luminescence; in the data active means inhibition above about 32%;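 further: 0% = median of test compound wells and 100% = reference inhibitor wells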
GPR151 activ: activators of human GPR151 | activation, % at 11.2 µM | 1% of 650,000 active | Q8TDV0 | PathHunter beta-arrestin GPR151 cells, luminescence; in the data active means activation above about 4.9%;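 further: 0% = median of compound wells and 100% = cells with positive control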
GPR151 confirm: confirmation of human GPR151 activators; shares compounds with GPR151 activ; GPR151 PathHunter beta-arrestin cells, luminescence, 90 min; % of EA-reagent control over plate median; activation, % at 11.2 µM; 6,700 tested, under 10 active; AID 1508609;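 active means mean percent activation across replicates above the confirmation screen cutoff of 4.91%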
GPR119 ag: counter-screen for GPR151 activators: effect on human GPR119; shares compounds with GPR151 activ; GPR119 PathHunter beta-arrestin cells, luminescence, 90 min; 0 = compound-well median, 100 = enzyme-acceptor control; activation, % at 11.2 µM; 0.3% of 6,700 active;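 active means mean percent activation in the counterscreen above 29.09%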;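 further: counterscreen on off-target GPR119 to flag nonselective hits from the GPR151 activator screen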
* marks the source's active call; other numbers are inactive results; x = not tested or not shown; ! = not confirmed by another sample.

SMILES | FBW7 activator | MITF primary | TEAD-YAP inh | GPR151 activ | GPR151 confirm | GPR119 ag
CC1CC(C)CN(C(=O)c2cccc3ccccc23)C1 (stereo not given) | 0 | 7 | -1 | -1 | x | x
Cc1cc(I)ccc1NCC(=O)N/N=C/c1cccnc1 | 0 | 5 | 12 | 1 | x | x
Cn1ccnc1N1CCN(C(=O)c2cccc(F)c2)CC1 | 0 | 9 | 5 | 5.1* | -1 | -12
COc1ccc(/C=C/C(=O)c2cccc(OC)c2)cc1 | 0 | -1 | -16 | -1 | x | x
COc1ccccc1C(=O)Nc1cccc(N2CCC(NCCc3cnccn3)CC2)c1 | 0 | 8 | 20 | 0 | x | x
COc1ccc(C2(N3CCCC3)Oc3ccccc3C(C#Cc3ccccc3)=C2C)cc1 (stereo not given) | 0 | 7 | 8 | -1 | x | x
CC(=O)Nc1ccc(NC(=O)COC(=O)CNC(=O)c2ccc(C)s2)cc1 | 0 | 5 | 1 | 0 | x | x
O=C(NCCCn1ccnc1)c1cc2nc(-c3cccs3)cc(C(F)(F)F)n2n1 | 0 | 11 | 2 | 7.3* | 0 | 12
Nc1nc(SCC(=O)NCc2ccccc2)[nH]c(=O)c1-c1ccccc1 | 0 | 3 | 8 | 6.8* | 0 | 0
CCOc1ccccc1/C=N\NC(=O)c1cccnc1 | 0 | 14 | 6 | 0 | x | x
Cc1c(=O)n(OCc2ccccc2F)c2ccccc2[n+]1[O-] | 0 | -17 | 1 | 12* | 0 | -1
CCOC(=O)c1c(N2C(=O)C3C4C=CC(C4)C3C2=O)sc2c1CCC(C)C2 (stereo not given) | 0 | -2 | 12 | 7.3* | 0 | -3
CCOc1cc(CN2CCc3nnc(C(NS(C)(=O)=O)C(C)C)n3CC2)ccc1O (stereo not given) | 0 | -3 | -3 | 8.1* | 0 | 2
O=C(NCCC1=CCCCC1)c1ccc2c(c1)NC(=O)C(CSCc1ccccc1Cl)N2 (stereo not given) | 0 | 4 | 8 | 0 | x | x
CCOc1ccc(-c2cnc(N)n2C)cc1 | 0 | 11 | -4 | 5.4* | 1 | 7
CN1CCN(c2c(F)cc3c(=O)c(C(=O)O)cn4c3c2OCN4C)CC1 | 0 | 1 | 3 | 2 | x | x
O=C(Cc1cn(-c2ccc(Nc3ccc(N4CCOCC4)cc3)nn2)c2ccccc12)NCCOc1ccccc1 | 0 | 17 | -1 | 1 | x | x
O=C(Cn1cncn1)NN=C1c2ccccc2-c2ccccc21 | 0 | -3 | -5 | 5.2* | 1 | 6
CNC(=O)CSc1nnc2c(C)cc3cc4c(cc3n12)OCO4 | 0 | 17 | -4 | -1 | x | x
COc1ccc(-c2nc(Nc3ccc(Oc4ccccc4)cc3)nc(OC)n2)cc1 | 0 | 16 | 3 | 2 | x | x
CCOC(=O)C1=C(C)N=c2s/c(=C\c3ccc(-c4ccccc4C(=O)O)o3)c(=O)n2C1c1ccccc1OC (stereo not given) | 0 | 12 | 10 | 5.7* | 2 | 5
CCCNC(=O)Cn1ncn2nc(-c3ccc(OC)cc3)cc2c1=O | 1 | 9 | -14 | -2 | x | x
COc1ccc(C[C@H](N)C(=O)N[C@@H]2[C@@H](CO)OC(n3cnc4c(N(C)C)ncnc43)[C@@H]2O)cc1 (stereo not given in full) | 0 | -4 | 100* | 6.8*! | 2 | 0
NC(=O)c1ccc(Nc2nccc(-c3ccc(Cl)cc3)n2)cc1 | 0 | 8 | 23 | 5.6* | 0 | 15
COc1ccc(OCC(=O)N/N=C/c2cc3c(cc2[N+](=O)[O-])OCO3)cc1 | 0 | -1 | -6 | 10* | 0 | -15
SMILES | FBW7 activator | MITF primary | TEAD-YAP inh | GPR151 activ | GPR151 confirm | GPR119 ag
O=C(CN(C(=O)c1csnn1)c1ccc(F)cc1)NCc1ccccc1 | 0 | 8 | -2 | 5.6* | -1 | -6
COc1ccc(Cc2nc(-c3cccc(C)c3)no2)cc1 | 1 | 13 | -38 | -1 | x | x
CCc1ccc(NC(=O)CSc2nc3ccccc3c(=O)n2CC2CCC(C(=O)NCC3CCCO3)CC2)cc1 (stereo not given) | 0 | -13 | 13 | 0 | x | x
COc1ccc(-c2cncc(-c3cc(Nc4ncccn4)nc(C)n3)c2)cc1 | 0 | 3 | -1 | 6.9* | -1 | 0
COc1cccc(CN2CCC(N3CCCC3)CC2)c1OC | 0 | 20 | 3 | 2 | x | x
O=C(COc1ccc(Br)cc1Br)Nc1ccccc1F | 0 | 3 | -2 | 0 | x | x
CCOCCOC(=O)C1=C(C)NC2=C(C(=O)CCC2)C1c1ccc(F)c(F)c1 (stereo not given) | 0 | 6 | 7 | 12*! | 1 | 17
Nc1ccc(Oc2ccc(Br)cc2)cc1 | 0 | 11 | 2 | 11* | 1 | -5
O=C(CCC1CCCN(C(=O)CC2=CCCCC2)C1)N1CCN(c2ccccn2)CC1 (stereo not given) | 0 | -1 | -8 | 1 | x | x
CN(c1ccccc1)S(=O)(=O)c1ccc(C(=O)OC2CCOC2=O)cc1 (stereo not given) | 0 | 3 | -5 | 11* | 0 | -3
NC1(C(Cl)(Cl)Cl)Oc2ccc(Cl)cc2O1 (stereo not given) | 0 | 46 | 11 | 9.9* | 0 | -3
COC(=O)CCS(=O)(=O)c1ccc(Cl)cc1 | 0 | -6 | 1 | 0 | x | x
C=CCn1c(CCNC(=O)C(C)C)nc2ccccc21 | 0 | 5 | -1 | 7.0* | 0 | 4
CCOC(=O)c1ccc(NC(=O)CN2C(=O)C(CC)SC(CC)C2=O)cc1 (stereo not given) | 0 | 9 | 2 | 6.4* | 0 | 6
Cc1ccc(CNC(=O)c2cc3c(=O)n4cccc(C)c4nc3n(C)c2=N)cc1 | 0 | 6 | 1 | 11* | 0 | 0
O=C(O)/C=C/C(=O)NCc1ccc(Cl)cc1 | 0 | -54 | 3 | -1 | x | x
CC(C)OCCCNc1ccc(C(F)(F)F)cn1 | 0 | 4 | 2 | 1 | x | x
O=S(=O)(/C=C\c1ccccc1)N1CCN(c2ccc(-c3ccccc3)nn2)CC1 | 0 | -7 | 1 | 0 | x | x
Cc1ncc(CO)c2cc(-c3nnc(Nc4ccccc4F)s3)c(=O)oc12 | 0 | -3 | -15 | 5.8* | -2 | -14
CCOC(=O)/C(C#N)=C(\C)c1ccccc1 | 0 | 7 | -5 | 7.0* | 2 | 8
Cc1nc2ccccc2nc1N/N=C/c1ccc(O)c(C)c1O | 0 | -1 | -14 | -1 | x | x
COc1cc(NC(=O)C2CCN(c3ccc(Nc4cc(OC)c(OC)c(OC)c4)nn3)CC2)cc(OC)c1OC | 0 | 7 | -7 | 7.8* | -1 | -4
CCN1CCN(C(=O)c2ccc(OC)c([N+](=O)[O-])c2)CC1 | 0 | -11 | -5 | 7.4* | -1 | -6
